Results reported in the supplement of paper PMC13380429.

System: Vero E6 infected with SARS-CoV-2
Assay: inhibition of SARS-CoV-2 cytopathic effect; higher = more antiviral protection, active = above 15
Conditions: 1 nM; 48 h

Row | Compound | inhibition of SARS-CoV-2 cytopathic effect
1 | COc1cccc(Nc2ncnn3ccc(CN4CC[C@@H](N)[C@H](O)C4)c23)c1 | -0.26% (inactive)
2 | C[N+](C)(C)CCCCCCCCCC[N+](C)(C)C [decamethonium] | -3.35% (inactive)
3 | Cc1ccnc2c1NC(=O)c1cccnc1N2C1CC1 [nevirapine] | -0.06% (inactive)
4 | CS(=O)(=O)Nc1ccc(-c2coc3cc(OCc4cccc(C(=O)O)c4)ccc3c2=O)cc1 | -0.72% (inactive)
5 | CCc1nc2ccc(Cl)cn2c1C(=O)NCc1ccc(N2CCC(c3ccc(OC(F)(F)F)cc3)CC2)cc1 | 0.5% (inactive)
6 | C=CC1=C(C(=O)O)N2C(=O)[C@@H](NC(=O)/C(=N\O)c3csc(N)n3)[C@H]2SC1 [cefdinir] | 1.85% (inactive)
7 | C[N+]12CCCCC1CCC(=C(c1cccs1)c1cccs1)C2 (centres undefined) [tiquizium] | -3.91% (inactive)
8 | Cc1cc(OCCCS(C)(=O)=O)cc(C)c1-c1cccc(COc2ccc3c(c2)OC[C@H]3CC(=O)O)c1 | -1.83% (inactive)
9 | CCn1cc(C(=O)O)c(=O)c2cc(F)c(N3CCN(C)CC3)cc21 [pefloxacin] | 2.27% (inactive)
10 | CC(C)C(=O)Nc1ccc([N+](=O)[O-])c(C(F)(F)F)c1 [flutamide] | -1.61% (inactive)
11 | Cc1ncc([N+](=O)[O-])n1CC(O)CN1CCOCC1 (centres undefined) [morinidazole] | -0.31% (inactive)
12 | O=c1c2ccccc2[se]n1-c1ccccc1 [Ebselen] | 2.29% (inactive)
13 | CCCc1cc(C(N)=S)ccn1 [protionamide] | -1.61% (inactive)
14 | C#CCOC(=O)C1=CCCN(C)C1 [arecaidine-propargyl-ester] | -3.75% (inactive)
15 | Cc1c(-c2ccc(O)cc2)n(Cc2ccc(OCCN3CCCCCC3)cc2)c2ccc(O)cc12 [bazedoxifene] | -2% (inactive)
16 | CN(Cc1ccccc1)C(=O)[C@H](Cc1ccc2ccccc2c1)NC(=O)[C@@H]1C[C@@H](O)CN1C(=O)c1cn(C)c2ccccc12 | 1.18% (inactive)
17 | NC1(c2ccc(-c3nc4ccn5c(=O)[nH]nc5c4cc3-c3ccccc3)cc2)CCC1 | -1.08% (inactive)
18 | CN(C)CCCSc1ccccc1NC(=O)/C=C/c1ccccc1 [cinanserin] | 1.46% (inactive)
19 | c1cc(Cc2cnc[nH]2)ccn1 [immethridine] | 0.32% (inactive)
20 | COc1cc(C(=O)N2CCC(N3CCN(C)CC3)CC2)ccc1Nc1ncc2c(n1)N(C)c1ccccc1C(=O)N2C | 0.64% (inactive)

Row | Compound | inhibition of SARS-CoV-2 cytopathic effect
21 | CC/C(=C(\c1ccc(O)cc1)c1ccc(OCCN(C)C)cc1)c1ccccc1 [afimoxifene] | -2.83% (inactive)
22 | COc1cc(N2CCC(N3CCN(C)CC3)CC2)ccc1Nc1ncc(Cl)c(Nc2ccccc2P(C)(C)=O)n1 [brigatinib] | 0.45% (inactive)
23 | CC#CCOC(=O)c1c(C)nc2sc3c(c2c1N)CCC(O)C3 (centres undefined) | 1.8% (inactive)
24 | O=C(O)CCC(=O)OC[C@@H](NC(=O)C(Cl)Cl)[C@H](O)c1ccc([N+](=O)[O-])cc1 [chloramphenicol-sodium-succinate] | 3.1% (inactive)
25 | CC(C)[C@H]1CC[C@H](C(=O)N[C@H](Cc2ccccc2)C(=O)O)CC1 [nateglinide] | 0.56% (inactive)
26 | CC(C)(C)c1ccc(S(=O)(=O)/C=C/C#N)cc1 | 2.15% (inactive)
27 | COc1ccc(S(=O)(=O)N2CCCN(S(=O)(=O)c3ccc(OC)c(OC)c3)CC2)cc1OC | -2.26% (inactive)
28 | Cc1ccc(-n2sc(=O)n(Cc3ccc(F)cc3)c2=O)cc1 | 1.81% (inactive)
29 | CCC[C@@H]1C[C@@H](C(=O)N[C@@H]([C@H]2O[C@H](SC)[C@H](O)[C@@H](O)[C@H]2O)[C@@H](C)O)N(C)C1 [lincomycin] | 1.22% (inactive)
30 | C[N+](C)(C)CCOC(=O)CCC(=O)OCC[N+](C)(C)C [succinylcholine-chloride] | 2.27% (inactive)
31 | CC(=O)SC[C@@H](C)C(=O)N1CCC[C@H]1C(=O)N[C@@H](Cc1ccccc1)C(=O)O [alacepril] | -1.69% (inactive)
32 | COc1ccc(-c2cnc3c(-c4cccc5ncccc45)cnn3c2)cc1 | -0.88% (inactive)
33 | Nc1nc(Cl)nc2c1ncn2[C@@H]1O[C@H](CO)[C@@H](O)[C@@H]1F [clofarabine] | 0.13% (inactive)
34 | Cc1cc(N)c2ccccc2[n+]1CCCCCCCCCC[n+]1c(C)cc(N)c2ccccc21 [dequalinium] | 1.5% (inactive)
35 | NC12CC3CC(CC(C3)C1)C2 [amantadine] | 0.16% (inactive)
36 | CCNC(C)CN1CCc2c(c(=O)oc3ccccc23)C1 (centres undefined) | -2.32% (inactive)
37 | C/C(=N\c1ccccc1N)c1c(C)cc(=O)n(O)c1O | -2.19% (inactive)
38 | c1ccc(CCNc2nc(-c3ccccc3)cs2)cc1 [fanetizole] | -2.03% (inactive)
39 | C[C@@H]([C@H](O)c1ccc(O)cc1)N1CCC(Cc2ccccc2)CC1 (racemic) [ifenprodil] | 2.09% (inactive)
